Most compounds without a hit are left out; they make up all but 8.2% or so of the library.
KB-V1 cytotox: KB-V1 MDR subline cytotoxicity; Potency, µM (highest dose often 46.1 µM), usual class: cytotoxic; KB-V1 MDR cells viability, CellTiter-Glo, 72 h; AID 1347076; 3.4% of 400,000 active; note: % is set by controls: 0 for no effect and ±100 for the full control effect; nearly all actives have a fitted effect of over 60% in size
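KB-V1 MDR subline cells in DMEM (phenol-red free, 10% FBS) exposed to compounds in qHTS concentration series for 72 h at 37 degrees C. Viability read by CellTiter-Glo luminescence; concentration-effect curves fitted after normalization and correction.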
KB-3-1 cytotox: KB-3-1 parental cell cytotoxicity. 1.4% of 400,000 active. KB-3-1 viability, CellTiter-Glo ATP luminescence, 72 h. Potency, µM (series often up to 46.1 µM), most hits filed as cytotoxic. AID 1347075; note: % is set by controls: 0 for no effect and ±100 for the full control effect; nearly all actives have a fitted effect of over 60% in size
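Viability of parental KB-3-1 cells, measured by CellTiter-Glo luminescence, followed a 72 h incubation at 37 °C with pinned compounds in phenol-red-free DMEM containing 10% FBS.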
MCF10A rereplic: inducers of DNA re-replication in MCF 10A breast cells. MCF 10A DNA re-replication, Hoechst nuclear intensity, 48 h. Potency, µM (highest dose often 46.1 µM), for the others: at the top dose activity, positive = re-replication, hits mostly activators. 2.9% of 350,000 active. AID 624296; note: % of control where 0% means no effect; nearly all actives have a fitted effect of over 50% in size
SW480 rereplic: DNA re-replication induction in SW480 cells; Potency, µM (doses to about 46.1 µM), inactives show at the top dose re-replication activation, actives largely listed as activators; SW480 DNA re-replication, Hoechst DNA content imaging, 48 h; 1.8% of 340,000 active; note: % of control where 0% means no effect; nearly all actives have a fitted effect of over 55% in size
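DNA re-replication was detected as more nuclei of elevated Hoechst intensity after 48 hr exposure to compound (23 nL pinned per well of 250 cells).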
ELG1 DNA repair: inhibitors of ELG1-dependent DNA repair in HEK293T cells; Potency, µM (doses to about 46.1 µM), for inactives: at the top dose activity change, negative = inhibition, usual class: inhibitors; 2.3% of 330,000 active; HEK293T ELG1-luciferase reporter, luminescence, 16 h; DNA damage induced by 5-fluorouridine; note: % is set by controls: 0 for no effect and ±100 for the full control effect; nearly all actives have a fitted effect of over 55% in size
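In this reporter screen, reduction of luminescence relative to DMSO vehicle indicated activity. Compounds and 5-fluorouridine were added together to 2,000 cells per well, incubated for 16 hr at 37 °C, then developed with ONE-Glo.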
An asterisk follows results filed as active; i = inactive; ? = inconclusive; / = no result shown; ! = not confirmed by another sample; [ ] = another dose, or the depositor's remark. Calls come from the whole dose curve; as a rule, active = well fitted curve in the direction sought with a large enough effect; inconclusive = small, poorly fitted or top-dose-only effect, or another doubt; inactive = no such curve, though single readings can be large; an effect the other way counts as inactive or inconclusive. Potency is the fitted concentration of half-maximal effect.

SMILES	KB-V1 cytotox	KB-3-1 cytotox	MCF10A rereplic	SW480 rereplic	ELG1 DNA repair
N#Cc1c2ccc(OCC(=O)NCc3ccco3)cc2n2ccccc12	i	i	2%	?	-3%
Cc1cccc(-n2cnc3cc(C(=O)NCCN4CCOCC4)ccc32)c1	?	i	/	/	/
Cn1c(=O)c2c(nc(N3CCNCC3)n2Cc2ccccc2Cl)n(C)c1=O	i	i	-3%	-20%	11%
CSc1ncc(Cl)c(C(=O)Nc2c(C(=O)c3ccc(C)c(F)c3)oc3ccccc23)n1	i	i	/	/	/
CCOc1ccc(NC(=O)N2CC=C(c3c[nH]c4ccccc34)CC2)cc1	?	23µM*	/	/	/
CCOc1cc(/C=C\[N+](=O)[O-])ccc1OCC(=O)Nc1ccccc1C	i	i	2.9µM*	?	?
CCOc1ccc2ccccc2c1/C=N/NC(=O)c1cc(C)[nH]n1	?	i	-6%	-31%	6%
CCCOc1ccc(C(=O)C(CN2CCCC2)c2ccccc2)cc1 (centres undefined)	?	23µM*	8.2µM*	?	18µM*
Cc1oc(-c2ccc(Cl)cc2)nc1CN1CCC(C(=O)NCCCN2CCOCC2)CC1	i	i	0%	?	-4%
COc1ccccc1NS(=O)(=O)c1cc(NC(=O)c2ccc(NC(C)=O)cc2)ccc1N1CCOCC1	?	?	?	-2%	/
Clc1ccc(-c2nnc(Sc3nc4ccccc4o3)c3ccccc23)cc1	i	?	?	-4%	?
CCN(CC)CC(O)COCCC12CC3CC(CC(C3)C1)C2 (centres undefined)	i	i	?	?	-3%
COc1ccc(-n2c(-c3ccc(Cl)cc3)c[n+]3c2CCc2ccccc2-3)cc1	i	?	10%	30%	2.3µM*
Cc1ccc(NC(=O)COC(=O)C2(CC(=O)NC(C)C)CCCC2)cc1C	i	i	17%	-8%	-4%
CCc1nc(SCC(=O)N2c3ccccc3Sc3ccccc32)c2ccccc2n1	8.2µM*	i	5%	8%	-24%
CCc1cccc(C)c1NC(=S)NCc1ccc2[nH]c(C)cc2c1	i	i	-1%	13µM*	?
O=C(Nc1ccccc1Br)C1CC(=O)N(c2ccc3c4c(cccc24)CC3)C1 (centres undefined)	?	4.6µM*	21µM*	?	?
C=CCN(c1ccccc1)S(=O)(=O)c1cc(C(=O)NC2=NCCS2)ccc1Cl	i	i	-8%	-105%	21µM*
Cc1c(Cl)cccc1NC(=O)CSc1ncnc2c1cnn2CCc1ccccc1	i	i	10µM*	-1%[9.22 µM]	23%
COc1cc(NS(=O)(=O)c2ccc(-n3cccn3)cc2)cc(OC)c1	?	i	/	/	/
CCOc1ccc(CNC(=O)c2ccc(Sc3ccc(Cl)cc3)c(NC(C)=O)c2)cc1	8.2µM*	?	?	4%	?
CCOc1ccc(-n2nc3cc(C)c(N)cc3n2)cc1	i	i	18µM*	16µM*	?
CCC(COC)NCc1cn(-c2ccc(OC)cc2)nc1-c1cccc(F)c1 (centres undefined)	5.2µM*	i	16%	?	?
Cn1nnnc1Sc1ncnc2scc(-c3cccc(F)c3)c12	i	i	?	4%	?
CCOc1ccccc1N(C)C(=O)c1c2c(nc3ccccc13)C(=O)N(C1CCCCC1)C2	i	i	/	/	/
SMILES	KB-V1 cytotox	KB-3-1 cytotox	MCF10A rereplic	SW480 rereplic	ELG1 DNA repair
COC(=O)c1ccc(Oc2cc(C)nc(Cl)n2)cc1	i	i	0%	?	14%
CC(=O)Nc1c(-c2ccccc2)c2cc(Br)ccc2[nH]c1=O	i	i	0.73µM*	5%	0%
COc1ccc(CN2CCCC(N3CCN(c4ccc(OC)cc4)CC3)C2)cc1 (centres undefined)	i	i	1%	3%	-8%
CCc1ccc(-c2cn(-c3nc(C)cc(C)n3)c(=N)o2)cc1	?	21µM*	23µM*	0%	-2%
Cc1ccc(NNC(=O)c2ccno2)cc1C	i	16µM*	-6%	2%	?
Cc1ccc(Cl)cc1N1CCN(C(=O)CN(C2CCCCC2)S(C)(=O)=O)CC1	i	?	3%	-22%	18µM*
Cc1ccc(NC(=O)c2cc3c([nH]c2=O)CC(c2ccccc2)CC3=O)cc1 (centres undefined)	i	?	/	/	/
Cc1ccc(NC(=O)Cn2c(-c3cncs3)nc3ccccc32)cc1Br	i	i	/	/	/
CN(CCC#N)C(=O)COC(=O)c1ccccc1C(=O)c1ccc(Cl)c([N+](=O)[O-])c1	i	?	9.2µM*	23%	20%
N#CC(CC(=O)c1ccc(Cl)cc1)c1ccccc1 (centres undefined)	16µM*	i	1%	-3%	/
COc1ccc(CN2CC[C@H]3C=CC[C@@H](C(=O)Nc4ccc(Cl)cc4Cl)[C@H]3C2=O)cc1OC	?	i	/	/	/
O=C(NC1CCCCC1)C(c1ccccc1)n1c(=O)c(-c2ccco2)nc2ccccc21 (centres undefined)	i	i	/	/	/
Cc1ccc(-c2cc(C(F)(F)F)n3nc(C(=O)Nc4ccon4)cc3n2)cc1C	i	i	?	?	2%
COc1ccc(Cl)cc1NC(=O)CC1S/C(=N/N=C2CCCCCC2)NC1=O (centres undefined)	i	i	-4%	-7%	?
CC(=O)N1CCc2cc(S(=O)(=O)NC(CC(C)C)C(=O)NCc3ccccc3Cl)ccc21 (centres undefined)	i	?	/	/	/
CC(OC(=O)C1=Cc2ccccc2OC1)C(=O)NCC1CCCO1 (centres undefined)	i	i	21µM*	0%	/
COC(=O)[C@@]1(Cc2ccc(OC)cc2)[C@H]2c3cc(C(=O)N4CCCC4)n(CCc4ccc(OC)c(Br)c4)c3C[C@H]2CN1C(=O)c1ccccc1	18µM*	?	/	/	/
CCCc1c(-c2ccccc2F)ncn1CCc1ccccc1OC	16µM*	?	/	/	/

Screening results as filed in PubChem BioAssay.
